Hits are enriched below; roughly 9.4% of the tested compounds scored in any of these assays.
SMN2 splice up: increases expression of the SMN2 splice variant; HEK293 SMN2-luciferase splicing reporter, luminescence, 30-36 h; Potency, µM (titrated, usually from 46.1 µM), without a hit: at the highest dose activity change, positive = activation, usual class: activators; hit rate 2.8% among 210,000; further: % of control where 0% means no effect; nearly all actives have a fitted effect of over 55% in size
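HEK293 cells carry an SMN2 minigene-luciferase reporter in which exon 7 inclusion puts luciferase in frame. Cells were seeded at 2000 cells/well, attached for 10-12 hours, then exposed to compounds for 30-36 hours at 37C before ONE-Glo luminescence.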
Rab9 prom act: activates the Rab9 promoter; Potency, µM (doses to about 9.22 µM), for the others: at the top dose activation, negative = inhibition, most hits filed as activators; Huh7 Rab9 promoter-luciferase reporter, luminescence, 24 h; hit rate 2.8% among 320,000; AID 485297; further: % of control where 0% means no effect; nearly all actives have a fitted effect of over 60% in size
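Luminescence read-out: Huh7 cells stably expressing Rab9-luciferase, treated 24 h with compound at 37 °C, then lysed with luciferase reagent for 10 min at ambient before reading.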
ELG1 genotoxic: genotoxicity induction in ELG1-luciferase HEK293T cells; HEK293T ELG1-luciferase reporter, luminescence, 16 h; Potency, µM (doses to about 46 µM), for inactives: at the highest dose activity change, positive = activation, most hits filed as activators; hit rate 1.3% among 330,000; AID 504466; further: % of control where 0% means no effect; nearly all actives have a fitted effect of over 60% in size
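Luminescence read-out: rising ELG1-luciferase signal, reflecting elevated ELG1 protein under genetic stress, flags genotoxic compounds. Cells were treated for 16 hr at 37 °C before ONE-Glo detection.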
NPC1 prom act: activators of NPC1 promoter; AID 485313; hit rate 2.4% among 320,000; Potency, µM (top dose mostly 9.22 µM), for inactives: at the top dose activation, usual class: activators; Huh7 NPC1 promoter luciferase reporter, 24 h; further: % of control where 0% means no effect; nearly all actives have a fitted effect of over 60% in size
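Stably transfected Huh7 (NPC1 promoter→luciferase), 1500 cells/well in Opti-MEM + 10% FBS, 2 h settle, then compound 24 h at 37 °C. Luminescence after 10 min with Amplite reagent.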
ELG1 DNA repair: ELG1-dependent DNA repair inhibition; Potency, µM (series often up to 46.1 µM), without a hit: at the top dose activity change, negative = inhibition, hits mostly inhibitors; AID 504467; hit rate 2.3% among 330,000; HEK293T ELG1-luciferase reporter, luminescence, 16 h; DNA damage induced by 5-fluorouridine; further: on the % scale 0 is the no-effect control and ±100 the full control effect; nearly all actives have a fitted effect of over 55% in size
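In this reporter screen, reduction of luminescence relative to DMSO vehicle indicated activity. Compounds and 5-fluorouridine were added together to 2,000 cells per well, incubated for 16 hr at 37 °C, then developed with ONE-Glo.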
FLuc modulator: firefly luciferase modulation, counter-screen for miR-21 project; AID 588342; hit rate 6.9% among 360,000; Potency, µM (highest dose often 57.5 µM), for the others: at the top dose activity change, negative = inhibition, actives largely listed as inhibitors; P08659; purified FLuc, Km substrates, luminescence inhibition;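 further: plate controls were vehicle for no effect and reference inhibitor for full effect; nearly all actives have a fitted effect of over 55% in size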
Target sequence (P08659 whole entry, looked up): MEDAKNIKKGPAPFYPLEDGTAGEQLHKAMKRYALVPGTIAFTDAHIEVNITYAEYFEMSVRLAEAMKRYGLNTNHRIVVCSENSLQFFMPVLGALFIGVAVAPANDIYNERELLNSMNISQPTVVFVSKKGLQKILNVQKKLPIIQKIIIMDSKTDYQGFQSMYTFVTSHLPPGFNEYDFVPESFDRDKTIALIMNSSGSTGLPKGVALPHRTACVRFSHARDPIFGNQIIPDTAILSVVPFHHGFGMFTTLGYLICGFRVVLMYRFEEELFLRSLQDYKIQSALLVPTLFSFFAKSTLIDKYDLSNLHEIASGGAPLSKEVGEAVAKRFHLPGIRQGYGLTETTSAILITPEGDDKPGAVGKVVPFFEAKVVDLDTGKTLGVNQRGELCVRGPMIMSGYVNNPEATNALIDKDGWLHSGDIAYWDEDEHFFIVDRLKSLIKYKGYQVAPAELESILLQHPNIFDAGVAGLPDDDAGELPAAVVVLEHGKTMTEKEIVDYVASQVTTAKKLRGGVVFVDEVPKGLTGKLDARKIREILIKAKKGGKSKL
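Purified P. pyralis luciferase, 10 nM final, with Km-level 10 uM D-luciferin and 10 uM ATP in 50 mM Tris acetate pH 7.5, 10 mM Mg acetate, 0.01% Tween-20, 0.05% BSA; 6-point qHTS titration about 60 µM downward; luminescence read.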
Numbers without * were called inactive; [ ] = remark or other dose. The call rests on the fitted dose curve; in most records, active means well fitted curve in the direction sought with a large enough effect; inconclusive means small, poorly fitted or top-dose-only effect, or another doubt; inactive means no such curve, though single readings can be large; an effect the other way counts as inactive or inconclusive. Potency means the concentration at half of the fitted maximal effect.

What do the screens show for `COc1cc(OC)cc(C(=O)Nc2ccc3c(c2)N(C2CCCC2)C(=O)c2ccccc2S3)c1`?
FLuc modulator: -4.6%

What do the screens show for `Nc1nc2nc(-c3ccccc3)cc(=O)n2[nH]1`?
SMN2 splice up: 0.1%; Rab9 prom act: 17.2%; ELG1 genotoxic: -6.7%; NPC1 prom act: 0.1%; ELG1 DNA repair: inconclusive; FLuc modulator: 12µM*

Results for Cc1ccc(Cn2ccnc2C(=O)Nc2ccccc2)cc1 ?
SMN2 splice up: 15.8µM*; Rab9 prom act: 1.58µM*; ELG1 genotoxic: inconclusive; NPC1 prom act: 3.98µM*; ELG1 DNA repair: inconclusive; FLuc modulator: 7.57µM*

What do the screens show for `COc1ccc(-c2sc3cc4c(cc3c2C#Cc2cncn2C)OCO4)cc1`?
ELG1 genotoxic: 2.6%; ELG1 DNA repair: -13.9%

What do the screens show for `Cc1ccc(NC(=O)Nc2cnccn2)cc1C`?
Rab9 prom act: inconclusive; ELG1 genotoxic: 8.3%; NPC1 prom act: 19.7%; ELG1 DNA repair: inconclusive; FLuc modulator: 21.3µM*

How did CC(=O)Nc1ccc(N=Nc2ccc(O)cc2)cc1 do in these assays?
SMN2 splice up: -0.9%[1.84 µM]; Rab9 prom act: 3.55µM*; ELG1 genotoxic: inconclusive; NPC1 prom act: inconclusive; ELG1 DNA repair: inconclusive; FLuc modulator: 10.7µM*

How did COc1ccc(C(C(=O)NC2CCCCC2)N(C(=O)CCl)c2ccc(OC)cc2)cc1 (centres undefined) do in these assays?
SMN2 splice up: -12.1%[1.84 µM]; Rab9 prom act: -41.0%; ELG1 genotoxic: -13.2%; NPC1 prom act: -42.0%; ELG1 DNA repair: inconclusive; FLuc modulator: -0.1%

How did O=C(c1ccccc1)c1c2c(cc3sc4ccccc4[n+]13)-c1cccc3cccc-2c13 do in these assays?
SMN2 splice up: -62.9%; Rab9 prom act: -2.9%; ELG1 genotoxic: -10.3%; NPC1 prom act: 10.3%; ELG1 DNA repair: 18.4µM*; FLuc modulator: -27.4%

How did Cc1cc(C)nc(Nc2ccc(O)cc2)n1 do in these assays?
Rab9 prom act: -6.9%; ELG1 genotoxic: 2.2%; NPC1 prom act: -1.6%; ELG1 DNA repair: 7.1%; FLuc modulator: -6.2%

Results for Nc1ccc(-c2nc3cc(N)ccc3o2)cc1 ?
Rab9 prom act: 0.631µM*; ELG1 genotoxic: 5.17µM*; NPC1 prom act: 0.398µM*; ELG1 DNA repair: inconclusive; FLuc modulator: 2.69µM*

What do the screens show for `Cc1ccc2[nH]cc(CCNC(=O)c3ccc4c(c3)OCO4)c2c1`?
Rab9 prom act: -3.2%; ELG1 genotoxic: -6.3%; NPC1 prom act: 10.7%; ELG1 DNA repair: -2.3%; FLuc modulator: inconclusive

Results for Oc1ccc(N=Nc2ccccc2)cc1 ?
Rab9 prom act: 17.9%; ELG1 genotoxic: inconclusive; NPC1 prom act: inconclusive; ELG1 DNA repair: inconclusive; FLuc modulator: 9.53µM*

Results for CCC(C(=O)C(C)C(O)C(C)CCc1ccc(C)c(O)c1C(=O)O)C1OC(CC)(C2CC[C@@](O)(CC)C(C)O2)CC1C (some centres undefined) ?
SMN2 splice up: -60.8%

Results for Clc1ccccc1CSc1nc2ccncc2[nH]1 ?
SMN2 splice up: 12.6µM*; Rab9 prom act: 3.55µM*; ELG1 genotoxic: 18.4µM*; NPC1 prom act: inconclusive; ELG1 DNA repair: inconclusive; FLuc modulator: 15.1µM*

How did O=C(Oc1ccc(F)cc1)c1nc(SCc2ccccc2F)ncc1Cl do in these assays?
SMN2 splice up: 10.9%; FLuc modulator: 2.8%

What do the screens show for `COc1cccc(/C=C2\N=C(C3CCCCC3)OC2=O)c1OC`?
SMN2 splice up: -14.4%; Rab9 prom act: 0.6%; ELG1 genotoxic: 3.3%; NPC1 prom act: 0.0%; ELG1 DNA repair: 1.5%; FLuc modulator: 15.1µM*

How did O=C(Nc1ccc2c(c1)CCC2)C1CCCN(c2ncccn2)C1 (centres undefined) do in these assays?
SMN2 splice up: 12.6µM*; Rab9 prom act: inconclusive; ELG1 genotoxic: inconclusive; NPC1 prom act: 3.98µM*; ELG1 DNA repair: inconclusive; FLuc modulator: 5.36µM*

What do the screens show for `Cc1cc(C)nc(NC(=O)/C=C/c2ccccc2Cl)n1`?
SMN2 splice up: inconclusive; Rab9 prom act: inconclusive; ELG1 genotoxic: 11.2%; NPC1 prom act: 27.6%; ELG1 DNA repair: inconclusive; FLuc modulator: inconclusive

How did Cc1ccc2nc(C(O)C(O)c3nc4ccc(C)cc4[nH]3)[nH]c2c1 (centres undefined) do in these assays?
SMN2 splice up: -7.9%; Rab9 prom act: 18.9%; ELG1 genotoxic: inconclusive; NPC1 prom act: 8.1%; ELG1 DNA repair: inconclusive; FLuc modulator: 10.7µM*

Results for CC(C)CC(=O)N(Cc1ccccc1)S(=O)(=O)c1ccc2c(c1)oc(=O)n2C ?
SMN2 splice up: 3.8%; FLuc modulator: -2.6%

What do the screens show for `CCOc1cc(/C=N/Nc2cccc(C(=O)O)c2)ccc1OC(=O)c1ccccc1`?
SMN2 splice up: 1µM*; Rab9 prom act: 0.1µM*; ELG1 genotoxic: inconclusive; NPC1 prom act: 0.0891µM*; ELG1 DNA repair: inconclusive; FLuc modulator: 16.9µM*

What do the screens show for `O=C(CSc1nnc(NC(=O)Nc2ccccc2)s1)Nc1cccc(F)c1`?
FLuc modulator: 1.51µM*

How did CCCCCc1nnc(NC(=O)C2=COCCO2)s1 do in these assays?
Rab9 prom act: 2.24µM*; ELG1 genotoxic: inconclusive; NPC1 prom act: 2.82µM*; ELG1 DNA repair: inconclusive; FLuc modulator: 19µM*

How did CCCN(CCC)C(=O)C1CCN(c2cc(C)nc3c(-c4ccc(OC)c(OC)c4)c(C)nn23)CC1 do in these assays?
SMN2 splice up: -18.5%; Rab9 prom act: 2.1%; ELG1 genotoxic: -6.0%; NPC1 prom act: -3.8%; ELG1 DNA repair: 6.51µM*; FLuc modulator: 8.7%

How did COc1cccc(N2CCN(CC(=O)Nc3ccccc3C(=O)NCCc3ccccc3)CC2)c1 do in these assays?
Rab9 prom act: 3.55µM*; ELG1 genotoxic: 0.4%; NPC1 prom act: 3.16µM*; ELG1 DNA repair: inconclusive

Source: PubChem (National Center for Advancing Translational Sciences (NCATS))
